The whole screen tested about 340,000 compounds, of which about 1,000 (0.29%) were called active. Cut-off read from the data, not from the text of the source: inconclusive = inhibition above about 27% without an active follow-up result; inactive = below that. A selection follows. Measured potencies and affinities stand elsewhere.

The test can be described thus: NS1A inhibition, H1N1 influenza, cell based functional assay (AID 504329). The note with it: percent inhibition, at 12.5 µM, active compounds read high.
As to `COc1ccc(C)cc1NS(=O)(=O)c1ccc2c(c1)N(C)CCO2`, the inhibition was 3.31% (inactive).

As for `COC(=O)C1CN(C(=O)c2ccc(OC(F)F)cc2)c2ccccc2O1` (configuration not stated), the inhibition was 8.47% (inactive).

For `CN(CC(=O)Nc1ccccc1Cl)CC(=O)N1CCc2ccccc21`, the inhibition is -8.6% (inactive). As for `CCOc1ccc(CC(=O)Nc2nccs2)cc1OCC`, the inhibition is -1.94% (inactive). As for `C=CCNc1nc(N)c([N+](=O)[O-])c(Nc2cccc(Cl)c2)n1`, the inhibition was 3.17% (inactive). As to `CC(C)=CC(=O)Nc1nnc(-c2ccccc2C)s1`, the inhibition is -8.76% (inactive). For the molecule `O=C(CNCc1ccc(Cl)cc1)N1CCc2ccccc2C1`, the inhibition is -2.57% (inactive). For `O=C(CNCc1cccc(Cl)c1)N1CCc2ccccc2C1`, the inhibition was -4.83% (inactive).

With `C/C(=N\Nc1nc2ccccc2s1)c1cccs1`, the inhibition was -10% (inactive). For the molecule `CN(C)c1ccc(/C=N/Nc2nc3ccccc3o2)cc1`, the inhibition is -0.4% (inactive).

Consider `Cc1ccnc(Nc2nc3ccccc3o2)n1`, for which the inhibition is -3.68% (inactive).

For `CC(=NNc1nc2ccccc2s1)c1ccncn1`, the inhibition is 6.3% (inactive).

For `Oc1ccccc1/C=N/Nc1nc2ccccc2o1`, the inhibition is 12% (inactive). For `COc1cc(/C=N/Nc2nc3ccccc3o2)cc(OC)c1O`, the inhibition is 1.3% (inactive).

In the case of `CCCN1CCC(N(C)CCc2ccc(OC)c(OC)c2)CC1`, the inhibition is -5.4% (inactive). Take `CCOC(=O)C1=C(C)N(C[C@@H]2CC[C@@H](Cc3ccc(-c4ccccc4)cc3)O2)C(=O)NC1c1ccc(Cl)cc1` (some centres not stated): the inhibition is -4.34% (inactive).

As for `Cc1cccc(C)c1NC(=O)COC(=O)COc1ccc2c(C)cc(=O)oc2c1`, the inhibition is 10.5% (inactive). In the case of `COc1ccccc1-n1nnnc1SCC(=O)NCC1CCCO1` (configuration not stated), the inhibition was -3.64% (inactive). Turning to `Cc1cccc(NC(=S)N(CCCN2CCOCC2)Cc2cn(C)c3ccccc23)c1`, the inhibition is 4.41% (inactive). Take `Cc1ccc2c(c1)-c1c(ssc1=S)C(C)(C)N2C(=O)CN1C(=O)c2ccccc2C1=O`: the inhibition was 28.5% (inactive). As for `Cc1cc2c(cc1C)N(C(=O)CSC1=NCCS1)C(C)(C)c1ssc(=S)c1-2`, the inhibition is 14.7% (inactive). For `CCOc1ccc2c(c1)-c1c(ssc1=S)C(C)(C)N2C(=O)CSC1=NCCS1`, the inhibition was 20% (inactive). With `CC1(C)c2ssc(=S)c2-c2ccccc2N1C(=O)c1ccco1`, the inhibition was 2.72% (inactive).

In the case of `CCOC(=O)c1c(NC(=O)c2ccc(N3C(=O)[C@@H]4[C@H](C3=O)[C@H]3C=C[C@@H]4C3)cc2)sc2c1CCCC2`, the inhibition was -7.09% (inactive). As for `CC(C)C(=O)Nc1ccc(NC(=S)NC(=O)c2ccccc2F)cc1`, the figure is 1.28% (inactive); as for `O=S(=O)(NCCc1cn2ccccc2n1)c1ccc2c(c1)CCCC2`, 25.4% (inactive); as for `S=C(CN1CCCC1=S)NCCc1ccccc1`, -5.27% (inactive).

In the case of `Cc1[nH]c2ccccc2c1CCNS(=O)(=O)c1ccc(S(N)(=O)=O)cc1`, the inhibition was 23.3% (inactive). As for `CN(Cc1ccc(Cl)c(Cl)c1)C(=O)c1ccccc1SCC(=O)N1CCCC1`, the inhibition was -4.06% (inactive).

Regarding `CN(C)Cc1c(C(=O)N/N=C/c2ccncc2)nnn1-c1nonc1N`, the inhibition is 6.41% (inactive). In the case of `Cc1ccc(S(=O)(=O)N2[C@@H](c3cccc(C)c3)C(C(=O)O)=C[C@H]2CC2CCCC2)cc1`, the inhibition is 8.82% (inactive). For the molecule `Cc1ccc(-n2nnnc2SCC(=O)Nc2ccccc2N2CCCCC2)cc1C`, the inhibition is -1.34% (inactive). Consider `Cc1cc(C)nc(NC(N)=NCCc2ccccc2)n1`, for which the inhibition was -1.52% (inactive). On to `CCCCSCCCNC(=O)C1CCC(CNS(=O)(=O)c2ccccc2)CC1` (configuration not stated), for which the inhibition was -20% (inactive). As for `COc1ccc(NC2c3ccccc3C(=O)N2Cc2ccc3c(c2)OCO3)cc1` (configuration not stated), the figure is 5.36% (inactive). On to `COc1cc(NC2c3ccccc3C(=O)N2Cc2ccc3c(c2)OCO3)cc(OC)c1` (configuration not stated), for which the inhibition is -1.58% (inactive). Consider `O=C(NCCN1CCCCC1)Nc1ccc(Br)cc1`, for which the inhibition was -24.7% (inactive). With `N#Cc1cc(N2CCCCC2)c([N+](=O)[O-])cc1C#N`, the inhibition is 9.08% (inactive).

For `O=[N+]([O-])c1cc(F)c(N2CCCCC2)cc1N1CCOCC1`, the inhibition was 10.6% (inactive).

Take `O=C(CSc1n[nH]c(=O)[nH]c1=O)Nc1ccccc1C(=O)c1ccccc1`: the inhibition is -9.72% (inactive). On to `Cc1cccc(C)c1NC(=O)CCCCCC1NC(=O)NC1C` (configuration not stated), for which the inhibition was 24.2% (inactive). Turning to `CCc1cccc(NC(=O)CCSCCC(=O)Nc2cccc(CC)c2)c1`, the inhibition was 14.8% (inactive). `CCC(=O)Nc1ccc(F)c(Cl)c1`: the inhibition is -2.47% (inactive). As for `O=C(O)CCCCC1SCC2NC(=O)NC21` (configuration not stated), the figure is 22.1% (inactive); as for `COC(=O)CCCCC1SCC2NC(=O)NC21` (configuration not stated), 1.31% (inactive); as for `CCc1cccc(NC(=O)CCCN2C(=O)NC(C)(C)C2=O)c1`, -6.41% (inactive). In the case of `CCCCC(=O)Nc1ccc(F)c(Cl)c1`, the inhibition was 0.54% (inactive). As to `Cc1ccc(NC(=O)CCC(=O)Nc2ccc(C)cc2)cc1`, the inhibition is 4.02% (inactive). In the case of `COc1ccc(C(C(=O)NC2CCCC2)N(CCN(C)C)C(=O)c2snc(C(N)=O)c2N)cc1` (configuration not stated), the inhibition was -6.89% (inactive). As for `O=C(Cc1ncc(C(F)(F)F)cc1Cl)NC1CC1`, the figure is -2.28% (inactive); as for `O=C(Cc1cccc(C(F)(F)F)c1)N1CCN(CC(=O)N2CCCC2)CC1`, -1.65% (inactive). As for `CCCNC(=O)CN(c1cccc(F)c1)S(C)(=O)=O`, the inhibition is -3.24% (inactive). As to `COC(CNC(=O)CN1CCN(Cc2ccccc2F)C1=O)OC`, the inhibition was -6.42% (inactive).

Consider `COc1ccc(NC(=O)CN2CCN(CC(=O)Nc3ccc(F)cc3)CC2)c(OC)c1`, for which the inhibition is -6.91% (inactive). For the molecule `O=C(COC(=O)c1ccc(O)cc1)NCC1COc2ccccc2O1` (configuration not stated), the inhibition is -6.24% (inactive).

`Cc1nn(CC(=O)NC(=O)c2ccccc2)c(C)c1[N+](=O)[O-]`: the inhibition was -12.3% (inactive). Consider `COc1ccc(CC(=O)OC2CCCN(C)C2)cc1` (configuration not stated), for which the inhibition was 2.07% (inactive). On to `Cc1c(F)cccc1NC(=O)CSCC(=O)Nc1ccccc1`, for which the inhibition is -20.1% (inactive). As for `O=C(CCCCC(=O)Nc1ccc(F)cc1)Nc1ccc(F)cc1`, the figure is -8.93% (inactive); as for `Cc1c(F)cccc1NC(=O)CCC(=O)O`, 22.1% (inactive). With `O=C(CCCCCN1C(=O)c2ccccc2C1=O)Nc1ccc(F)cc1`, the inhibition is 15.1% (inactive). Consider `CC1NC(=O)NC1CCCCC(=O)O` (configuration not stated), for which the inhibition is 8.09% (inactive). On to `CCCCCC1NC(=O)NC1CCCCCC(=O)O` (configuration not stated), for which the inhibition is 0.19% (inactive). For `COc1ccc(NC(=S)NCCc2ccc(S(N)(=O)=O)cc2)c(OC)c1`, the inhibition is 0.63% (inactive). As to `Cc1ccc(C)c(OCCn2cc(/C=C(\C#N)C(=O)NCC3CCCO3)c3ccccc32)c1` (configuration not stated), the inhibition was 5.75% (inactive).

On to `O=C(COC(=O)Cc1ccc(Cl)cc1)Nc1ccc(OC(F)F)cc1`, for which the inhibition is -4.03% (inactive).

On to `COc1cc(CN2C(=S)NC(C)(C)CC2(C)O)cc(OC)c1` (configuration not stated), for which the inhibition is -3.29% (inactive). On to `Cc1cc(C)n(Cc2ccc(C(=O)Nc3cccc(Br)c3)o2)n1`, for which the inhibition was 26.6% (inactive). With `O=C(C[n+]1ccc(C(=O)N/N=C/c2ccc(O)cc2)cc1)c1ccccc1`, the inhibition was 2.67% (inactive). On to `O=C(N/N=C/c1coc2ccccc2c1=O)c1cc(Br)c(O)c(Br)c1`, for which the inhibition was -7.78% (inactive). `O=C1C(Cc2ccc(O)cc2)NC(=S)N1c1ccccc1` (configuration not stated): the inhibition was 2.29% (inactive). For `O=C(N/N=C/C1C(c2ccccc2)C1(Cl)Cl)c1cccc(Br)c1` (configuration not stated), the inhibition was -5.72% (inactive). As for `C=CCN1C(=O)/C(=C\c2ccc(C)cc2)N=C1SCC(=O)NCCC`, the figure is -5.98% (inactive); as for `C/C(=N\NC(=O)c1ccn(C)n1)c1cccc(NC(=O)c2ccncc2)c1`, 10.3% (inactive). Regarding `COC(=O)C1=C(O)CSC1=Nc1ccc(C)cc1`, the inhibition is -6.3% (inactive).

`CCc1nn2cc(C(=O)c3ccccc3O)cnc2c1-c1ccc(F)cc1`: the inhibition is 14.5% (inactive).

Regarding `O=[N+]([O-])c1ccc(/C=C/c2ccc3cccc(O)c3n2)cc1`, the inhibition was -0.58% (inactive). As for `O/N=C/c1ccc2cccc(O)c2n1`, the figure is 1.88% (inactive); as for `CCOc1ccc(OCCC(=O)NNC(=O)c2ccccc2Cl)cc1`, -2.63% (inactive); as for `CCN(CC)CCNC(=O)c1cc(Sc2nnc(C)s2)nc2ccccc12`, -9.1% (inactive). For the molecule `COc1cc2[nH]c(=O)n(Cc3ccc(C(=O)NCCCN4CCC(C)CC4)cc3)c(=O)c2cc1OC`, the inhibition is 4.01% (inactive).

With `COc1ccc(N(CC(=O)NCc2ccc(Cl)cc2)S(=O)(=O)c2c(C)noc2C)cc1`, the inhibition is 6.25% (inactive). As for `OC(CNCC(c1ccc(Cl)cc1Cl)c1c[nH]c2ccccc12)c1ccccc1` (configuration not stated), the figure is 5.5% (inactive); as for `NCC(c1ccc(Cl)cc1Cl)c1c[nH]c2ccccc12` (configuration not stated), 7.89% (inactive); as for `CC[C@]12C(=O)N(C)C[C@H]([C@@H]3C(=O)N(Cc4ccccc4)C(=O)[C@@H]31)N2C(=O)c1ccc(Br)cc1`, 1.57% (inactive). Turning to `CN(C)c1ccc(N=Nc2nc3ccccc3n2C)cc1`, the inhibition is -12.4% (inactive). Consider `Cc1ccc(NCc2nc3ccccc3n2C)c(C)c1`, for which the inhibition was 1.58% (inactive).

Regarding `Cn1c(N=Nc2ccccc2)nc2ccccc21`, the inhibition was 3.98% (inactive). Take `Cc1ccc(CNc2nc3ccccc3n2C)cc1`: the inhibition was -2.51% (inactive).

For `C=CCn1c(C(O)c2ccccc2)nc2ccccc21` (configuration not stated), the inhibition is -2.4% (inactive). `COC(=O)c1ccccc1NC(=O)c1cccc(NC(=O)C(C)C)c1`: the inhibition was -5.47% (inactive). `Cc1ccc(Cl)c2c1NC(=O)C2(O)CC(=O)c1ccccc1O` (configuration not stated): the inhibition was 1.71% (inactive). Regarding `Cc1nn(Cc2ccc(F)cc2)c(Cl)c1/C=N/NC(=O)c1cccnc1`, the inhibition was 3.93% (inactive). Regarding `CCCCNC(=O)C1CCCN1S(=O)(=O)c1cccc2nsnc12` (configuration not stated), the inhibition is -12.3% (inactive). Consider `O=c1c2c(-c3ccccc3)csc2ncn1/N=C/c1c2ccccc2cc2ccccc12`, for which the inhibition was 5.97% (inactive).

For `CN(C)c1ccc(C=Nc2ccc(N(C)C)cc2)cc1`, the inhibition is 26.9% (inactive). As for `Cc1ccc(C=Nc2ccc(N(C)C)cc2)o1`, the figure is 22.3% (inactive).

Values taken from PubChem BioAssay AID504329 (Southern Research Specialized Biocontainment Screening …, 2011).
